Laboratory results: the supplement of paper PMC10849652
Targets with a hit are over-represented here; the source holds about 7,900 in all. About 0.6% of all pairs of compound and target were hits.

Experiments:
Experiment in all cases: log2 fold change, soluble protein after heating vs DMSO (PISA); higher = thermal stabilisation; K562 cells, 10 uM, 30 min; active = over 0.2 and 3.5 SD of the protein, either way, in both replicates (recomputed)
[1] = compound: C1=CC=C(C=C1)[C@H](COC2=CC3=C(C=C2)NC(=O)N3)NC(=O)C4=CC=CN(C4=O)CC5=CC(=C(C=C5)F)F
In short: (§1)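 K562 cells at 2×10^6 cells/mL were given 10 μM compound for 30 min. Aliquots then went through 3 min of heating across 48°C-58°C, were pooled, and were extracted in PBS with 0.5% NP-40 at 4°C, and the supernatant after 21,000xg for 90 min was quantified by TMTpro 16plex LC-MS/MS with channel sums equalised. Thermal stability relative to control samples, from duplicates, is given as log2 fold change.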

[2] = compound: CC1=C(SC2=C1C(=N[C@H](C3=NN=C(N32)C)CC(=O)N)C4=CC=C(C=C4)Cl)C
In short: as §1

[3] = compound: CC1=C2C(=CC=C1)N=C(N(C2=O)C3=CC=CC=C3C)CN4C=NC5=C(N=CN=C54)N
In short: as §1

[4] = compound: Cc1sc2c(c1C)C(c1ccc(Cl)cc1)=N[C@@H](CC(=O)OC(C)(C)C)c1nnc(C)n1-2
In short: as §1

[5] = compound: c1ccc([C@@H]2C[C@H]2NC2CCNCC2)cc1
In short: as §1

Measured: log2 fold change

RDH13 (UniProt Q8NBN7)
inactive: [1] -0.013 | [2] 0.052 | [3] 0.032 | [4] 0.013 | [5] -0.062

RFC3 (UniProt P40938)
inactive: [1] -0.005 | [2] 0.028 | [3] 0.029 | [4] -0.019 | [5] -0.074

SETD3 (UniProt Q86TU7)
inactive: [1] -0.017 | [2] 0.018 | [3] 0.061 | [4] 0.021 | [5] -0.005

SCCPDH (UniProt Q8NBX0)
inactive: [1] -0.047 | [2] 0.087 | [3] 0.002 | [4] -0.003 | [5] -0.059

SAMSN1 isoform 3 (UniProt Q9NSI8)
Sequence of UniProt Q9NSI8 (Q9NSI8 whole entry, looked up): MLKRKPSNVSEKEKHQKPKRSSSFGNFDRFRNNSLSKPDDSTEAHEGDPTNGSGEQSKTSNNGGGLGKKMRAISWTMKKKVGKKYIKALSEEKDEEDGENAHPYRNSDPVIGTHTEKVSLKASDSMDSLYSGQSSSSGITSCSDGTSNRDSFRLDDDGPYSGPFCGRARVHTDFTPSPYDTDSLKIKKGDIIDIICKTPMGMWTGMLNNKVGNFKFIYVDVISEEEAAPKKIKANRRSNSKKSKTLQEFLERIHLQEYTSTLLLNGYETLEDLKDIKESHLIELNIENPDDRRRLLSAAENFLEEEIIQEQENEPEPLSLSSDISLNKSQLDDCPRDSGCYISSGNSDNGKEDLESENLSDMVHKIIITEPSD
inactive: [1] -0.028 | [2] 0.014 | [3] 0.025 | [4] -0.01 | [5] -0.01

RAB3GAP2 (UniProt Q9H2M9)
inactive: [1] -0.023 | [2] -0.07 | [3] 0.051 | [4] 0.04 | [5] 0.001

RSF1 (UniProt Q96T23)
Sequence of UniProt Q96T23 (Q96T23 whole entry, looked up): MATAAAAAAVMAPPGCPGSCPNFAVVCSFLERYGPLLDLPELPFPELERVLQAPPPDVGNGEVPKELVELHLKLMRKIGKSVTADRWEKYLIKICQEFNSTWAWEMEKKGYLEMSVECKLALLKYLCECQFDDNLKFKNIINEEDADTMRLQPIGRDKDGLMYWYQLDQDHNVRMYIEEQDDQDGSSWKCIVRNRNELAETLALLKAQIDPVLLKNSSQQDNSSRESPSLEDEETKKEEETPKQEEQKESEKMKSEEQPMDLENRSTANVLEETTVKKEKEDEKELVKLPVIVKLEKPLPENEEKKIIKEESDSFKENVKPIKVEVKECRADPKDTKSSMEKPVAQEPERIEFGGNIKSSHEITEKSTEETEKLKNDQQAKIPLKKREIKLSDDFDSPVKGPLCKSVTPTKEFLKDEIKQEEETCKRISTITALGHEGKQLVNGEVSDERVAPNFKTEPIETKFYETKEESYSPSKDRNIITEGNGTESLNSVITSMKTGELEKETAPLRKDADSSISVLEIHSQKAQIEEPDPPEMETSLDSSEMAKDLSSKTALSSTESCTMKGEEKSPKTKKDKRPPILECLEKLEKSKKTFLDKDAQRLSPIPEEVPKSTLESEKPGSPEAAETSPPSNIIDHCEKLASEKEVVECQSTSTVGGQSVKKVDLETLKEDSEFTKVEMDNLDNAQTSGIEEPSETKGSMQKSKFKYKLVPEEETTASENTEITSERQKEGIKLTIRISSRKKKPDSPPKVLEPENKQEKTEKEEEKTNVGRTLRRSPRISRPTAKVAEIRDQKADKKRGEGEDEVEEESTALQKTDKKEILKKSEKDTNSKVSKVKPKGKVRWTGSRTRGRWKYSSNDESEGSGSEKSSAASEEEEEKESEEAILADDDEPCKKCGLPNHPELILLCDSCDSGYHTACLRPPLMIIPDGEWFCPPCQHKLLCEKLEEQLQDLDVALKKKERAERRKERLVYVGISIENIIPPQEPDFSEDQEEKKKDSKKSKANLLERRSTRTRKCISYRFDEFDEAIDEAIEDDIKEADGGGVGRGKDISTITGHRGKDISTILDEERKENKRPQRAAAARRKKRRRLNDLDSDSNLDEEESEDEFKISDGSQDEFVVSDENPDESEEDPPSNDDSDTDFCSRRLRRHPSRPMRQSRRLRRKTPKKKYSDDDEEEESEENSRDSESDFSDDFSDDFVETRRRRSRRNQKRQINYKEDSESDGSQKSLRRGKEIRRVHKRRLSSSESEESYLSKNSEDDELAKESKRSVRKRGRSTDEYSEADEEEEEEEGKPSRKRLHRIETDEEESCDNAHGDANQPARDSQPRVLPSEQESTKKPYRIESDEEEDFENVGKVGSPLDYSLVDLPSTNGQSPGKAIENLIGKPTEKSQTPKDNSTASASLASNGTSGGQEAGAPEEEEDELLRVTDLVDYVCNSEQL
inactive: [1] -0.102 | [2] 0.091 | [3] 0.096 | [4] -0.061 | [5] -0.018

SEC23A (UniProt Q15436)
inactive: [1] 0.006 | [2] 0.052 | [3] 0.078 | [4] 0.027 | [5] 0.075

RPS6KA1 isoform 2 (UniProt Q15418)
inactive: [1] -0.059 | [2] 0.048 | [3] 0.051 | [4] -0.009 | [5] -0.018

RAD51 (UniProt Q06609)
inactive: [1] -0.006 | [2] 0.142 | [3] -0.037 | [4] 0 | [5] -0.053

RPS27A (UniProt P62979)
inactive: [1] 0.076 | [2] -0.111 | [3] -0.281 | [4] 0.108 | [5] -0.025

RBM33 (UniProt Q96EV2)
inactive: [1] 0.002 | [2] -0.018 | [3] 0.029 | [4] -0.004 | [5] 0.012

RNF167 (UniProt Q9H6Y7)
inactive: [1] -0.025 | [2] -0.011 | [3] 0.002 | [4] -0.017 | [5] 0.001

SEC24A (UniProt O95486)
inactive: [1] -0.022 | [2] 0.02 | [3] 0.014 | [4] -0.027 | [5] -0.021

RPS6KA3 (UniProt P51812)
inactive: [1] -0.044 | [2] 0.05 | [3] 0.036 | [4] -0.034 | [5] -0.006

RPS15 (UniProt P62841)
inactive: [1] 0.126 | [2] -0.113 | [3] -0.02 | [4] 0.122 | [5] 0.106

RALA (UniProt P11233)
inactive: [1] 0.021 | [2] 0.046 | [3] 0.027 | [4] -0.016 | [5] 0.069

RPS9 (UniProt P46781)
inactive: [1] 0.073 | [2] -0.19 | [3] -0.24 | [4] 0.134 | [5] 0

RALY (UniProt Q9UKM9)
inactive: [1] 0.102 | [2] -0.379 | [3] -0.243 | [4] 0.031 | [5] 0.003

RARS (UniProt P54136)
Sequence of UniProt P54136 (P54136 whole entry, looked up): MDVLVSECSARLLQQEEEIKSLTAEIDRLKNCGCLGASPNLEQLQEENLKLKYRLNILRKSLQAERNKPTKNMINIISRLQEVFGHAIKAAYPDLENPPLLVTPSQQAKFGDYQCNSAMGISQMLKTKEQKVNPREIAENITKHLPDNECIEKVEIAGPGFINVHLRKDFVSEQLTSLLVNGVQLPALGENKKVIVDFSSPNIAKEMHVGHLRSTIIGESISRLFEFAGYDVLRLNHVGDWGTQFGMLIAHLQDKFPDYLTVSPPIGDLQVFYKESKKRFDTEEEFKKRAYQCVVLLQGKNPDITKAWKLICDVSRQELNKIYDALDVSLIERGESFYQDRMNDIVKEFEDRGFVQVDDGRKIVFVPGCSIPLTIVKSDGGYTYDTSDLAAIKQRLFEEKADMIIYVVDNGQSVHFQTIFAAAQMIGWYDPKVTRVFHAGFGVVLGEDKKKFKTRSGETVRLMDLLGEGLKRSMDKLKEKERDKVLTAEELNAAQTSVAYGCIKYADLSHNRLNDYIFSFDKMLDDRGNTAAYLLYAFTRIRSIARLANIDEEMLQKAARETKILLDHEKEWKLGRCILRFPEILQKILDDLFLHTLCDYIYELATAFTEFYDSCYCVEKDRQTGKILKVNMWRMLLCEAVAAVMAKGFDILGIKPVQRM
inactive: [1] -0.057 | [2] -0.081 | [3] -0.02 | [4] 0.169 | [5] 0.024

SCAMP2 (UniProt H3BUB6)
inactive: [1] 0.03 | [2] -0.017 | [3] 0.308 | [4] 0.15 | [5] 0.135

RBM17 (UniProt Q96I25)
inactive: [1] -0.038 | [2] 0.017 | [3] 0.049 | [4] 0.003 | [5] -0.013

RSPRY1 (UniProt Q96DX4)
inactive: [1] -0.009 | [2] 0.024 | [3] 0.012 | [4] -0.026 | [5] 0.029

RELA (UniProt Q04206)
inactive: [1] -0.013 | [2] 0.056 | [3] 0.03 | [4] 0.031 | [5] 0.008

RHOA (UniProt P61586)
Sequence of UniProt P61586 (P61586 whole entry, looked up): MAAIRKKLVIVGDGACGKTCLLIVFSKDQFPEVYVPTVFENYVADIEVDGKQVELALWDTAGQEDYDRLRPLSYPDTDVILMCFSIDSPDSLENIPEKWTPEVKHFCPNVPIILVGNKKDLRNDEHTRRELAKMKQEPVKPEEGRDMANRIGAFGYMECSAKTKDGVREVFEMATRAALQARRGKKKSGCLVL
inactive: [1] 0.01 | [2] -0.058 | [3] -0.095 | [4] -0.041 | [5] 0.021

RCN3 (UniProt Q96D15)
Sequence of UniProt Q96D15 (Q96D15 whole entry, looked up): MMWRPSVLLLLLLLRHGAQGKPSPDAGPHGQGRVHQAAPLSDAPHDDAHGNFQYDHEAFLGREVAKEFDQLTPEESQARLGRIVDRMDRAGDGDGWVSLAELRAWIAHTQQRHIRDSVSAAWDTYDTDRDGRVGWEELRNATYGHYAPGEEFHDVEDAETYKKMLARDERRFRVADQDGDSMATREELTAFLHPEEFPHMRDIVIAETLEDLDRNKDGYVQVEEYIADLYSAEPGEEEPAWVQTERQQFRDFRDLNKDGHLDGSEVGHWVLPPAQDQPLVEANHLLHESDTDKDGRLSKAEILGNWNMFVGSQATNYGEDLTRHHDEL
inactive: [1] 0.016 | [2] 0.032 | [3] -0.061 | [4] -0.01 | [5] 0.023

SCAF11 (UniProt Q99590)
Sequence of UniProt Q99590 (Q99590 whole entry, looked up): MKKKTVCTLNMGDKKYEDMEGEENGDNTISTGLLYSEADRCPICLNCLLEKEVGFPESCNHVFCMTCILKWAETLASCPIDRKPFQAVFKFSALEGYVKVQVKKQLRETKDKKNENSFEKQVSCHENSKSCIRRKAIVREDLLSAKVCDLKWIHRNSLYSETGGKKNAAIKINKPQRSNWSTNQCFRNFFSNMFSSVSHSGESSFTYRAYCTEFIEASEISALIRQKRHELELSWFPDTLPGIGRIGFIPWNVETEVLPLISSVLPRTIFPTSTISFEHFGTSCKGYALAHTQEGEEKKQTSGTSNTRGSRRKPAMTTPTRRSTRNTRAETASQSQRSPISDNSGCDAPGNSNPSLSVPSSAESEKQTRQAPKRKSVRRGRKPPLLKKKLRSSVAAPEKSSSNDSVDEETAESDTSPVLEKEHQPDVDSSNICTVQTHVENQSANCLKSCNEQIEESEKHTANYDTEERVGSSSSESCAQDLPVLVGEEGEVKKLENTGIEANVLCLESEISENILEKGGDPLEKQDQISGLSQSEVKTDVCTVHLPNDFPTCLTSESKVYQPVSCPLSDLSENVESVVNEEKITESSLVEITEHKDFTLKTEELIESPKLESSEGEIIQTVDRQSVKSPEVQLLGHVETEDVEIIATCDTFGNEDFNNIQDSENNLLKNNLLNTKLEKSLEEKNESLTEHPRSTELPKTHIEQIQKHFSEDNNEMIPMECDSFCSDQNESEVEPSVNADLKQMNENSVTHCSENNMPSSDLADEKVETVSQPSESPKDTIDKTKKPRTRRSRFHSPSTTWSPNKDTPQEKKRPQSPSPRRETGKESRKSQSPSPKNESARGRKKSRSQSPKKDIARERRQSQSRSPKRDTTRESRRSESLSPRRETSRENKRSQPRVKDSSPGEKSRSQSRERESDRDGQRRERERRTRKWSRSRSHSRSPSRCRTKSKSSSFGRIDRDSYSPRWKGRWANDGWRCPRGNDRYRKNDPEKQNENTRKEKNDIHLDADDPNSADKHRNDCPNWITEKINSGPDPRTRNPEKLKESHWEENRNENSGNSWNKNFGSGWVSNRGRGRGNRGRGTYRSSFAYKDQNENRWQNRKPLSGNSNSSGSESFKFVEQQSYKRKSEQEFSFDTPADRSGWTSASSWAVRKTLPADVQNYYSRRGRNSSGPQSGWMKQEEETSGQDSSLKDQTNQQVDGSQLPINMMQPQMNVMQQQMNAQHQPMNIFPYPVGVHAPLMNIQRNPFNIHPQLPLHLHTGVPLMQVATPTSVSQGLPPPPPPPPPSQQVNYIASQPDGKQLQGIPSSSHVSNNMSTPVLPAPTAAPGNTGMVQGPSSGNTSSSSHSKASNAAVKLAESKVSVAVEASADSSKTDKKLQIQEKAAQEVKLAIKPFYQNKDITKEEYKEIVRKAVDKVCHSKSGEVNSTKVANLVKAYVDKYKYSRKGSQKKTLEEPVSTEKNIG
inactive: [1] -0.104 | [2] -0.098 | [3] 0.021 | [4] 0.064 | [5] 0.016

RRP9 (UniProt O43818)
inactive: [1] 0.036 | [2] -0.136 | [3] 0.02 | [4] 0.015 | [5] 0.1

RIC8A isoform 3 (UniProt Q9NPQ8)
inactive: [1] -0.033 | [2] 0.02 | [3] 0.015 | [4] -0.041 | [5] -0.094

SETMAR (UniProt Q53H47)
inactive: [1] 0.001 | [2] 0.096 | [3] 0.033 | [4] -0.031 | [5] -0.02

RPL38 (UniProt P63173)
inactive: [1] 0.012 | [2] -0.03 | [3] -0.046 | [4] 0.053 | [5] 0.013

RNF2 (UniProt Q99496)
inactive: [1] 0.067 | [2] 0.014 | [3] 0.153 | [4] 0.064 | [5] 0.085

RNPS1 (UniProt Q15287)
inactive: [1] -0.019 | [2] 0.001 | [3] 0.032 | [4] 0.119 | [5] 0.061

RBBP6 (UniProt Q7Z6E9)
inactive: [1] 0.094 | [2] 0.119 | [3] -0.017 | [4] 0.066 | [5] -0.32

RTF2 (UniProt Q9BY42)
inactive: [1] 0.054 | [2] -0.009 | [3] 0.068 | [4] -0.038 | [5] 0.045

RPS3 (UniProt P23396)
inactive: [1] 0.055 | [2] -0.118 | [3] -0.127 | [4] 0.083 | [5] 0.015

RGS10 (UniProt O43665)
inactive: [1] 0.014 | [2] 0.042 | [3] -0.035 | [4] -0.022 | [5] -0.058

SERPINA7 (UniProt P05543)
inactive: [1] -0.014 | [2] -0.001 | [3] 0.1 | [4] 0.12 | [5] 0.128

SLC19A1 (UniProt P41440)
inactive: [1] -0.025 | [2] 0.065 | [3] 0.045 | [4] -0.013 | [5] 0.017

RAB33B (UniProt Q9H082)
Sequence of UniProt Q9H082 (Q9H082 whole entry, looked up): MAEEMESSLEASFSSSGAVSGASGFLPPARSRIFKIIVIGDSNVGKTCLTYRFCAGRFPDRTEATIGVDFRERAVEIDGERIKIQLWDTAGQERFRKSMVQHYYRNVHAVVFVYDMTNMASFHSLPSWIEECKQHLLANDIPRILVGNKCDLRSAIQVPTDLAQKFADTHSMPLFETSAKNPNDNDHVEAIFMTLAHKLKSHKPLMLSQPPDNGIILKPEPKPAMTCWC
inactive: [1] 0.003 | [2] -0.028 | [3] 0.116 | [4] -0.016 | [5] 0.069

RANBP2 (UniProt P49792)
inactive: [1] -0.094 | [2] 0 | [3] 0.114 | [4] -0.085 | [5] -0.089

SASH1 (UniProt O94885)
inactive: [1] -0.044 | [2] 0.092 | [3] 0.037 | [4] -0.045 | [5] -0.161

SLBP (UniProt Q14493)
Sequence of UniProt Q14493 (Q14493 whole entry, looked up): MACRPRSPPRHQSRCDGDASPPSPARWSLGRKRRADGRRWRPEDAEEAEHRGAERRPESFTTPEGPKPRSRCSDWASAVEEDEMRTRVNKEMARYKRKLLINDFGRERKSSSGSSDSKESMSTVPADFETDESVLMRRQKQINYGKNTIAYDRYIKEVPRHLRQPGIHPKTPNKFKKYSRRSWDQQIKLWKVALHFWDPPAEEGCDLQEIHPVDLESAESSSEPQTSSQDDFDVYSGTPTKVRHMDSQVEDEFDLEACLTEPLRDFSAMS
inactive: [1] -0.092 | [2] -0.056 | [3] 0.042 | [4] 0.059 | [5] 0.034

SEC23IP (UniProt Q9Y6Y8)
inactive: [1] -0.037 | [2] 0.001 | [3] 0.063 | [4] 0.031 | [5] -0.037

ROR2 (UniProt Q01974)
inactive: [1] -0.062 | [2] 0.004 | [3] 0.023 | [4] -0.048 | [5] -0.035

SART3, A0A499FI31
inactive: [1] -0.008 | [2] 0.015 | [3] 0.056 | [4] -0.08 | [5] -0.006

SENP6 (UniProt Q9GZR1)
inactive: [1] 0.023 | [2] 0.014 | [3] 0.048 | [4] 0.022 | [5] 0.056

SELENOH (UniProt Q8IZQ5)
inactive: [1] 0.049 | [2] -0.107 | [3] -0.258 | [4] -0.028 | [5] 0.08

RRAGB (UniProt Q5VZM2)
inactive: [1] 0.046 | [2] -0.028 | [3] -0.088 | [4] -0.01 | [5] 0.02

RARS2 (UniProt Q5T160)
inactive: [1] 0.021 | [2] 0.046 | [3] 0.044 | [4] -0.026 | [5] -0.007

RCC1 isoform 2 (UniProt P18754)
inactive: [1] -0.175 | [2] 0.096 | [3] 0.176 | [4] 0.012 | [5] -0.058

RAP1GDS1 isoform 5 (UniProt P52306)
inactive: [1] -0.093 | [2] -0.01 | [3] 0.119 | [4] -0.001 | [5] -0.009

SDHAF2 (UniProt Q9NX18)
inactive: [1] -0.02 | [2] 0.078 | [3] -0.013 | [4] -0.097 | [5] -0.096
